# Assay outcomes deposited in PubChem by Broad Institute.
# Only a sample is shown.
# aSyn UTR act = Activators via SNCA 5'UTR binding, MLPCN; activity score, % (tested at 7.5 µM), hits read low; alpha-synuclein 5'UTR reporter, activators screen; 300,000 tested, 7.1% active; AID 1814, 2009; in the data active = activity score below about -60%
# * = called active by the depositor.
SMILES,aSyn UTR act
COc1cccc(-c2cn3nc4c(nc3n2)CCCC4)c1,103.7
CCOc1ccc(-c2cc(CCCC(=O)NCCc3ccc(OC)c(OC)c3OC)no2)cc1,56.6
Cc1ccc2nc(NC(=O)COC(=O)c3ccco3)sc2c1,-96.9*
Cc1ccn2cc(-c3cccc(NC(=O)c4cccs4)c3)nc2c1,-85.2*
COc1ccc(NC(=O)Nc2ccc([N+](=O)[O-])cc2)cn1,-102.1*
CC(C)C(NC(=O)C1CCCCC1)C(=O)Nc1ccc2c(c1)OCCO2 (stereo unspecified),-65.7*
CC1Cc2ccccc2N1C(=O)COc1ccc2c(c1)OCO2 (stereo unspecified),-90.7*
CCOC(=O)C1CCN(C(=O)C2CCN(c3ncnc4c3nc3n4CCCCC3)CC2)CC1,-107.7*
COc1ccc(-n2nc([N+](=O)[O-])c(=NCc3cccnc3)n2O)cc1,-121.0*
CCC(NC(=O)c1ccccc1NC(=O)c1ccc(OC)cc1)C(=O)N1CCCC1 (stereo unspecified),-69.3*
CCC(C)c1ccc(NC(=O)C/C(C)=N/NC(=O)c2cnccn2)cc1 (stereo unspecified),-62.8*
COc1ccc(CNc2nc3nc(C)c(Cl)c(C)n3n2)cc1,-64.7*
Nc1ccc(-c2nc3ccc(N)cc3[nH]2)cc1,-62.0*
O=C(OCC(=O)N1CCCC1)c1ccccc1O,-84.7*
CCc1ccc(-c2cc(N)n(-c3ccccc3)n2)cc1,-121.0*
O=C(c1ccc(CS(=O)Cc2ccccc2Cl)o1)N1CCN(c2ccccn2)CC1 (stereo unspecified),-84.9*
CS(=O)(=O)c1nc(S(=O)(=O)c2ccc(Cl)cc2)c(N2CCOCC2)s1,-74.9*
O=C(Nc1ccc(N2CCOCC2)c(Cl)c1)c1ccco1,-69.0*
Cc1ccc(C(=O)Oc2ccc(/C=N/NC(N)=O)cc2)cc1,-123.7*
Cc1ccc(N=C2N=C(N)c3ccccc32)cc1C,-78.2*
COC(=O)c1cc(-c2ccccc2)sc1N,-77.4*
Cc1ccc(C2Cc3cc(O)c(O)cc3CN2)cc1 (stereo unspecified),89.0
CC(=O)c1ccc(OCc2cc(C(=O)N3CC4C[C@@H]5CC3C[C@H](C4)C5)no2)cc1,-134.3*
COc1ccc(C(=O)COC(=O)c2ccc(N(C)C)cc2)cc1,-64.0*
COC(=O)C1C(=O)c2c([nH]c(C(=O)OCC3CCCO3)c2C)CC1C (stereo unspecified),-112.9*
SMILES,aSyn UTR act
O=C(NCc1ccncc1)C(=O)N/N=C/c1ccc(OCc2ccccc2)cc1,-92.7*
Fc1ccccc1Cn1nnc(-c2ccc3c(c2)OCO3)n1,-76.9*
COc1ccc(C2CC(=O)N(C)c3ccccc3S2)cc1OC (stereo unspecified),-87.1*
N#C/C(=C\c1cccs1)C(=O)Nc1nccs1,-74.6*
CN1CCN(c2ccc(NC(=O)CSc3ccccc3)cc2F)CC1,-107.2*
COc1cc(C(=O)O/N=C(\N)Cc2ccc([N+](=O)[O-])cc2)cc(OC)c1OC,81.1
COc1ccc(/C(N)=N/OC(=O)C2CCCCC2)cc1OC,-86.3*
CN(C)S(=O)(=O)Oc1cccc(C(=O)Nc2ccc(Cl)cc2)c1,-129.3*
Cc1cccc(Nc2nnc(SC/C(O)=C(\C#N)c3nc4ccccc4[nH]3)s2)c1C,-62.8*
Cc1cccc2cc(C#N)c(SCc3nnc(-c4ccccc4[N+](=O)[O-])o3)nc12,-87.2*
COc1ccc(OCC(=O)Nc2cccc(NC(=O)COc3ccc(OC)cc3)n2)cc1,-135.6*
Cn1nccc1C(=O)Nc1ccc2c(c1)OCO2,-114.5*
OCCOCCNc1ncnc2c1cnn2-c1ccc(Cl)cc1,-92.9*
COc1ccc(OC)c(NS(=O)(=O)c2ccc(N3CCCC3=O)cc2)c1,110.7
O=P(O)(O)c1ccccc1OCCOCCOCCOCCOc1ccccc1P(=O)(O)O,-129.9*
COc1ccc(C(=O)NCCSC2CCCCC2)cc1,-159.4*
CCC(C)(C)c1ccc2c(c1)C(=O)c1ccccc1C2=O,-71.5*
N#Cc1cc(C#N)c(N2CCN(c3cccc(Cl)n3)CC2)nc1N,-85.5*
CCCc1nnc(NC(=O)c2cc3ccccc3o2)s1,-87.9*
O=C(CSc1ccccn1)c1ccc2c(c1)OCO2,-149.1*
O=C(c1ccc(-c2ccccc2)cc1)N1CCN(c2ccccc2)CC1,-69.6*
COc1ccc(CNC(=O)NC2CCCCC2)cc1,-79.6*
Nc1nonc1-n1nnc(C(=O)N/N=C/c2ccc(OCc3ccccc3F)cc2)c1CN1CCCCC1,-111.3*
COc1ccc(/C=N/NC(=O)COc2ccccc2-c2ccccc2)cc1,69.6
Cc1ccc(C(=O)Nc2ccc3c(c2)OCO3)o1,-118.0*
SMILES,aSyn UTR act
Cc1cc(-c2n[nH]c(=S)o2)c(C)n1-c1ccccc1,-144.3*
CSc1nsc(SCC(=O)Nc2ccc(C(C)=O)cc2)n1,-261.7*
O=C(c1cc(COc2ccc(F)cc2F)on1)N1CC2C[C@@H]3CC1C[C@H](C2)C3,-96.7*
CCn1c(O)c(C=Nc2ccccc2)sc1=S,-153.3*
Cc1cc(N2CCOCC2)ccc1/C=C1/SC(=O)NC1=O,-66.6*
C/C(=N\Nc1ccccn1)c1ccc2c(c1)OCO2,-158.5*
